# Measurements published in the supplement of paper PMC11732987, “Enantioselective OTUD7B fragment discovery through chemoproteomics screening and high-throughput optimisation” (Communications Chemistry, 2025).
# A number with no mark means an inactive call.
# What was measured:
# Assay in all cases: log2 ratio of Biotin-Ahx-Ub-VS probe labelling (fragment/DMSO); higher = less target engagement (more negative = stronger competition), active = hit call of the paper (q ≤ 0.05, log2 ratio ≤ -1)
# Settings in all cases: compound concentration: 200 uM; treatment time: 3 h
# OTUD6B = target: T1, OTUD6B (UniProt Q8N6M0)
# T1 sequence (whole entry): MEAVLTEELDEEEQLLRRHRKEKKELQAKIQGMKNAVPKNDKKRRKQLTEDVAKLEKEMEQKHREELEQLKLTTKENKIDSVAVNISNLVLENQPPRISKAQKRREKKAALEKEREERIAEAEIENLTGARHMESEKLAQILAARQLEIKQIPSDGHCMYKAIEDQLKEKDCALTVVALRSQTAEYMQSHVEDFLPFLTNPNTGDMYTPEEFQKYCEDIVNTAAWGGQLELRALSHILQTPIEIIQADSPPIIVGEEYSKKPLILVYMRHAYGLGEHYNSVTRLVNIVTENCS
# Summary of the method: (§1)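 Labelled DUBs from HEK293T lysate were NeutrAvidin-enriched, digested with LysC and trypsin, and run by diaPASEF LC-MS/MS. Before that, each 495 µg sample in Tris/CHAPS/IGEPAL buffer with protease inhibitors was treated in triplicate with fragment at 200 µM or vehicle for 3 h, then with Biotin-Ahx-Ub-VS at 0.5 µM final for 1 h. Values are average log2 ratios of fragment over vehicle by unpaired t-test, based on global-median-normalised Spectronaut label-free quantities from proteins with ≥2 unique peptides.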
# OTUD7B = target: T2, OTUD7B (UniProt Q6GQQ9)
# T2 sequence (whole entry): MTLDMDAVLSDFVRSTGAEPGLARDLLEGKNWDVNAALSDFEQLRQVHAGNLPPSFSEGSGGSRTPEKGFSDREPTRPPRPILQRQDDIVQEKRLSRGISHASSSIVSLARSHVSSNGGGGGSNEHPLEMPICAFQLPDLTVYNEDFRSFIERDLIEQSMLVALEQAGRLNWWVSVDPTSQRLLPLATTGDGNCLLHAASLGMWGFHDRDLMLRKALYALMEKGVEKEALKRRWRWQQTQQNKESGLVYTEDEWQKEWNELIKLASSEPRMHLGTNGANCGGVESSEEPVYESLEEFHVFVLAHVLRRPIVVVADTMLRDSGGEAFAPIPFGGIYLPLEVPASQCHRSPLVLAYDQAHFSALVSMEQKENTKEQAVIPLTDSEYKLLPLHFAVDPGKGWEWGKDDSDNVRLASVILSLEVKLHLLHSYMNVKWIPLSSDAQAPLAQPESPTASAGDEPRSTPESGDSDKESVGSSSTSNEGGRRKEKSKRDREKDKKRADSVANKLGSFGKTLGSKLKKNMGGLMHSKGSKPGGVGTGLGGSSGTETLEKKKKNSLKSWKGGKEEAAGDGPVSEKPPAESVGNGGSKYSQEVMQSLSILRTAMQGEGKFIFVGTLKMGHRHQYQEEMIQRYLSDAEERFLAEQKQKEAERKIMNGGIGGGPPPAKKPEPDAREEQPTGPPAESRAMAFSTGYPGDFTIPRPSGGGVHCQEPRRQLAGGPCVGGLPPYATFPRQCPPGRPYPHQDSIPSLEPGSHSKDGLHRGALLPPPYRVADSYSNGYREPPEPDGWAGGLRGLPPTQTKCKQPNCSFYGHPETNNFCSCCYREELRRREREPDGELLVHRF
# Summary of the method: as §1
# PRPF8 = PRPF8 (UniProt Q6P2Q9)
# Summary of the method: as §1
# PSMD7 = target: T3, PSMD7 (UniProt P51665)
# T3 sequence (whole entry): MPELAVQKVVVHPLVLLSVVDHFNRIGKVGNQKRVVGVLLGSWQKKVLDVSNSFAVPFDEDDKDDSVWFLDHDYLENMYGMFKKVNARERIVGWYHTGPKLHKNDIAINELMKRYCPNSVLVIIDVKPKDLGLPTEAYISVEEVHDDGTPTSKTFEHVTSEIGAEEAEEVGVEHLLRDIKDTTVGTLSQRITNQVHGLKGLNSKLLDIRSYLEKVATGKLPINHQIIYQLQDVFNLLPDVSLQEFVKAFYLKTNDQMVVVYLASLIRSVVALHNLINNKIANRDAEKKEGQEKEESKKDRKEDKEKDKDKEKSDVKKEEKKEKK
# Summary of the method: as §1
# UCHL1 = UCHL1 (UniProt P09936)
# Summary of the method: as §1
# UCHL3 = target: T4, UCHL3 (UniProt P15374)
# T4 sequence (whole entry): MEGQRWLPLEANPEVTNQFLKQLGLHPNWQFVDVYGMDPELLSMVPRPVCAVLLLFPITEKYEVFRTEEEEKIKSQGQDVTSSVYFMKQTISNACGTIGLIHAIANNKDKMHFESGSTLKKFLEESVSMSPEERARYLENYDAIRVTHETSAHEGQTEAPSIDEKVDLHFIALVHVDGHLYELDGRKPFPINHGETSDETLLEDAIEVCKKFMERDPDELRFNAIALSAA
# Summary of the method: as §1
# UCHL5 = target: T5, UCHL5 (UniProt Q9Y5K5)
# T5 sequence (whole entry): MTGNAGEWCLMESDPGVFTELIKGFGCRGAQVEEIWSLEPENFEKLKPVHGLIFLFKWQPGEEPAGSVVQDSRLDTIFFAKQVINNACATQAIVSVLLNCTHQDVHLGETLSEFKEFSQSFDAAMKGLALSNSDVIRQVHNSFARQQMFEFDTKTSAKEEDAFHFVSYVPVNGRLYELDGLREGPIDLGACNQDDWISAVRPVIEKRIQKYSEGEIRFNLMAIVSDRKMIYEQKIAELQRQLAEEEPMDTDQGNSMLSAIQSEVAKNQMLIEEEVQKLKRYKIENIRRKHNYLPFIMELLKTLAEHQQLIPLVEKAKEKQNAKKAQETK
# Summary of the method: as §1
# USP10 = USP10 (UniProt Q14694)
# Summary of the method: as §1
# USP15 = target: T6, USP15 (UniProt Q9Y4E8)
# T6 sequence (whole entry): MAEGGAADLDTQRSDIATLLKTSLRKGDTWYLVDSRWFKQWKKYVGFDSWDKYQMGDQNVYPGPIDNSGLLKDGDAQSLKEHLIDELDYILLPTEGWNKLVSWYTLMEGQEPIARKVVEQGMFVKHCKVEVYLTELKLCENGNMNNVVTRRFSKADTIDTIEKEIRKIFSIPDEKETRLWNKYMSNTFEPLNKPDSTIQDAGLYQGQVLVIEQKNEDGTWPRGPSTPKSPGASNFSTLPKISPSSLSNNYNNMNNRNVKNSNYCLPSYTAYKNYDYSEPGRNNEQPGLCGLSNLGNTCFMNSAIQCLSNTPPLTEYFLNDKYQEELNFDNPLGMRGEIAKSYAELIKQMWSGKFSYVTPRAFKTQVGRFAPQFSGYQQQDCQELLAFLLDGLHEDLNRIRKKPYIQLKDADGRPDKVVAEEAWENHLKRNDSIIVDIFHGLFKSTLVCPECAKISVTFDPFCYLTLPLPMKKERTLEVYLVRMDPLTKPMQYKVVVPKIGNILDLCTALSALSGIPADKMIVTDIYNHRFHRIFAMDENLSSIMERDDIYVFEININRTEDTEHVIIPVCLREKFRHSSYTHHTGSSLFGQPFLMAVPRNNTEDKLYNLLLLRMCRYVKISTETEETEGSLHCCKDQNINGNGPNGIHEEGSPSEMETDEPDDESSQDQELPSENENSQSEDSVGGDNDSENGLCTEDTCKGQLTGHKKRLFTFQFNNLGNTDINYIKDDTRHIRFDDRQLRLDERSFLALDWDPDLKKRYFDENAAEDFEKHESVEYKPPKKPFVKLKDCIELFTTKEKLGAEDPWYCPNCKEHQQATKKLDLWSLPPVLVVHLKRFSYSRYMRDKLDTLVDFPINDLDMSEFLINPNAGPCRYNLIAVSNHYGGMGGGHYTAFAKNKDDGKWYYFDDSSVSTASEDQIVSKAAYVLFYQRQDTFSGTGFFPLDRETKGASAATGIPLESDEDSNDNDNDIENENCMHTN
# Summary of the method: as §1
# Sequence of UCHL1 (P09936 whole entry, looked up): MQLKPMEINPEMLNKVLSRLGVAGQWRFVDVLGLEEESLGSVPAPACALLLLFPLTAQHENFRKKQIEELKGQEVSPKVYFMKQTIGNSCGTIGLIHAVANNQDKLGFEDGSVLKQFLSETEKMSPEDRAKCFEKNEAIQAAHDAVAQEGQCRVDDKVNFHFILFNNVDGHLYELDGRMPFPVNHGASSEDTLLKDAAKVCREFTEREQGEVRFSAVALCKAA
# Sequence of USP10 (Q14694 whole entry): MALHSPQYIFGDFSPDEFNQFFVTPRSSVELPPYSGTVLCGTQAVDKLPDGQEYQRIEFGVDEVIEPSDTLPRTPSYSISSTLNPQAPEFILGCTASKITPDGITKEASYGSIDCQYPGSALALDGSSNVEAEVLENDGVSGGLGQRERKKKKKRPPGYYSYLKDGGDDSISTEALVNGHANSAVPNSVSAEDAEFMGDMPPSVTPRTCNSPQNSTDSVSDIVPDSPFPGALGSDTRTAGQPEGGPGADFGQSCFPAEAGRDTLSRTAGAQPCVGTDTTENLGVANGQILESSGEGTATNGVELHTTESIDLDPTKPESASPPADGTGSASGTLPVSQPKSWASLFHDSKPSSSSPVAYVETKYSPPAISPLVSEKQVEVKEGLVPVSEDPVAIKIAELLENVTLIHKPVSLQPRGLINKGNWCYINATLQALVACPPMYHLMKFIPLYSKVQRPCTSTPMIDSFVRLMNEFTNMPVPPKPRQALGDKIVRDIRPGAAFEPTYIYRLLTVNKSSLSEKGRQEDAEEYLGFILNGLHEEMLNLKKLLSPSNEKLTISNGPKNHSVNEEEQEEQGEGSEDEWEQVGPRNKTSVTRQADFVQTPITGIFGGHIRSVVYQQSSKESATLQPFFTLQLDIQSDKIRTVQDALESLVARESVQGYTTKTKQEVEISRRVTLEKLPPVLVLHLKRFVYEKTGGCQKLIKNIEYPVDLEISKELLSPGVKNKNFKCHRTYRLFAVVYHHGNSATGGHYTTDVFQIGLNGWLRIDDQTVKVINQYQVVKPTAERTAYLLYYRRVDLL
smiles,measurement,setting,value
O=C(CCl)NCc1ccc2c(c1)OCO2,log2 ratio of Biotin-Ahx-Ub-VS probe labelling,OTUD6B,0.00826
same,log2 ratio of Biotin-Ahx-Ub-VS probe labelling,OTUD7B,-0.843
same,log2 ratio of Biotin-Ahx-Ub-VS probe labelling,PRPF8,-0.215
same,log2 ratio of Biotin-Ahx-Ub-VS probe labelling,PSMD7,-0.228
same,log2 ratio of Biotin-Ahx-Ub-VS probe labelling,UCHL1,-1.36 (active)
same,log2 ratio of Biotin-Ahx-Ub-VS probe labelling,UCHL3,-0.0636
same,log2 ratio of Biotin-Ahx-Ub-VS probe labelling,UCHL5,-0.325
same,log2 ratio of Biotin-Ahx-Ub-VS probe labelling,USP10,-0.00649
same,log2 ratio of Biotin-Ahx-Ub-VS probe labelling,USP15,-0.0739
